Each structure is given as a SMILES string. Inconclusive results are not listed. The source made the active and inactive calls. Calls come from the whole dose curve; as a rule, active = well fitted cell-killing curve with a large enough effect; inconclusive = small, poorly fitted or top-dose-only effect, or effect the other way; inactive = flat fitted curve, though single readings scatter.

Assay [1] deals with Tov-21-G. The assay can be described thus: Primary qHTS to identify gynecologic anti-cancer compounds using libraries of approved drugs and bioactive compounds (AID 1345084). Note: nearly all actives have a fitted effect of over 55% in size. As to conditions: Gynecologic cancer cell panel viability, ATPlite luminescence, 48 h; series mostly up to 57.5 µM. A digest of the protocol: (§1)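 Luminescence from the ATPlite ATP-monitoring reagent indicates viable cell number; lower signal means cytotoxicity. Cells received compound 16 h after seeding and were exposed for 48 h across five concentrations.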

For assay [2], the system named is Tov112D. The assay is described as above. As to conditions: Gynecologic cancer cell panel viability, ATPlite luminescence, 48 h; series mostly up to 57.5 µM. A digest of the protocol: as §1
Potency is the fitted concentration of half-maximal effect.

Take `CC(=O)OC(C)(C)/C=C/C(=O)C(C)(O)C1C(O)CC2(C)C3CC=C(C(C)(C)C(=O)O)C(CC(=O)O)C3(C)C(=O)CC12C` (stereo unspecified): the Potency entry in assay [1] and in assay [2] was “inactive” each time.

In the case of `O=C(Nc1ccc(CN2CCOCC2)cc1)c1ccc(-c2cccc(Cl)c2)o1`, the Potency entry in assay [1] and in assay [2] was “inactive” throughout.

As for `OC[C@H]1O[C@@H](OC/C=C/c2ccc(O)cc2)[C@H](O)[C@@H](O)[C@@H]1O`, the Potency result in assay [1] and in assay [2] was “inactive” in each case.

Regarding `CCn1c(N)c(C(=O)NC)c(=O)c2ccc(C#CC(C)(O)COC)nc21` (stereo unspecified), the Potency entry in assay [1] and in assay [2] was “inactive” in each case.

Consider `CC(C)c1ccccc1OC(=O)NCCc1ccc2ccccc2c1`, for which the Potency entry in assay [1] and in assay [2] was “inactive” each time.

As to `Nc1c(S(=O)(=O)c2ccccc2)c2nc3ccccc3nc2n1-c1ccc(F)cc1`, the Potency result in assay [1] and in assay [2] was “inactive” in each case.

Regarding `C=C1C(=O)O[C@@H]2[C@H]3C(C)=CC(=O)C3=C(C)CC[C@@H]12`, the Potency in assay [1] is 28.2 µM (active). Further, in assay [2], the Potency result is “inactive”.

On to `Cc1cc(N2CCOCC2)ccc1Nc1nc(NC2CCCCC2)c2[nH]cnc2n1`, for which the Potency entry in assay [1] and in assay [2] was “inactive” each time.

As for `C[C@@H]1CC[C@@]23CC[C@]4(C)[C@@](C=CC5[C@@]6(C)CC[C@H](O)C(C)(C)C6CC[C@]54C)(OC2=O)C3[C@H]1C` (stereo partly specified), the Potency result in assay [1] and in assay [2] was “inactive” throughout.

As for `CCOC(=O)N1CCC(CN(Cc2ccc(Cl)cc2)Cc2ccc([N+](=O)[O-])s2)C1` (stereo unspecified), the Potency entry in assay [1] is “inactive”.

On to `CNC(=O)c1cc(Oc2ccc(NC(=O)c3cccc(C(F)(F)F)c3)cc2)ccn1`, for which the Potency result in assay [1] and in assay [2] was “inactive” each time.

Turning to `Cc1cc(C)c2c(c1)C(N(Cc1cc(C(F)(F)F)cc(C(F)(F)F)c1)c1nnn(C)n1)CCCN2CC1CCC(C(=O)O)CC1` (stereo unspecified), in assay [1], the Potency result is “inactive”.

Take `CN(C)Cc1ccc(-c2cnn3c(-c4cccc(NC(=O)c5cccc(C(F)(F)F)c5)c4)ccnc23)cc1`: the Potency result in assay [1] and in assay [2] was “inactive” throughout.

For the molecule `CCCn1cc2c(nc(NC(=O)Nc3ccc(OC)cc3)n3nc(-c4ccco4)nc23)n1`, the Potency entry in assay [1] and in assay [2] was “inactive” each time.

With `COC1CC/C=C(\C)C(=O)Nc2cc(O)cc(c2)CC(C)CC(OC)C(O)C(C)/C=C(\C)C1OC(N)=O` (stereo unspecified), the Potency in assay [1] is 3.98 µM (active).

Take `COc1cc(O)c2c(c1)/C=C/C[C@H](O)[C@H](O)C(=O)/C=C\C[C@H](C)OC2=O`: the Potency in assay [1] was 17.8 µM (active).

Regarding `C=C1CC[C@@H]2[C@](C)(CO)[C@H](O)CC[C@@]2(C)[C@@H]1CC(O)C1=CCOC1=O` (stereo partly specified), the Potency entry in assay [1] and in assay [2] was “inactive” each time.

Consider `CC(=O)C=C=C1C(C)(C)CC(O)CC1(C)O[C@@H]1O[C@H](CO[C@H]2OC[C@](O)(CO)[C@H]2O)[C@@H](O)[C@H](O)[C@H]1O` (stereo partly specified), for which the Potency entry in assay [1] and in assay [2] was “inactive” throughout.

On to `CCCCNc1ncc(-c2ccc(CN3CCOCC3)cn2)c(NC2CCC(O)CC2)n1` (stereo unspecified), for which the Potency entry in assay [1] and in assay [2] was “inactive” each time.

In the case of `C=C1CCC2C(C)(C)CCCC2(C)C1CC/C(C)=C\CO` (stereo unspecified), the Potency result in assay [1] and in assay [2] was “inactive” in each case.

Turning to `O=C(NCc1ccccc1-c1ccccc1C(=O)NCCc1ccccn1)OCc1ccccc1`, the Potency result in assay [1] and in assay [2] was “inactive” in each case.

For `Clc1ccc(Cn2c(Cc3ccccc3)nc3ccccc32)cc1`, the Potency entry in assay [1] and in assay [2] was “inactive” in each case.

Take `Cc1[nH]c2ccc(F)cc2c1-c1nc2c3cccnc3c3ncccc3c2[nH]1`: the Potency result in assay [1] was “inactive”. The Potency in assay [2] was 3.98 µM (active).

Regarding `CCCn1ncc(CN2CCCC(C(=O)c3cccc(OC(C)C)c3)C2)c1C` (stereo unspecified), the Potency result in assay [1] and in assay [2] was “inactive” in each case.

With `O=C(Nc1ccccc1)c1ccc(Nc2nnc(-c3ccc(O)cc3)c3ccccc23)cc1`, the Potency entry in assay [1] and in assay [2] was “inactive” throughout.

For `COc1cc(O)cc(/C=C/c2cccc(O)c2)c1`, the Potency result in assay [1] and in assay [2] was “inactive” each time.

Take `C=C1C(=O)O[C@@H]2C[C@H](C)C3=CC(=O)[C@H](O)[C@@]3(C)C[C@H]12`: the Potency result in assay [1] and in assay [2] was “inactive” each time.

Consider `CN1CC2CN(c3ccc4oc5ccccc5c(=O)c4c3)CC2C1` (stereo unspecified), for which the Potency result in assay [1] and in assay [2] was “inactive” each time.

On to `C=C1C(=O)O[C@@H]2[C@H]1CC(=O)[C@H](C)[C@@](O)(C(=O)/C=C/C)[C@H]2OC(=O)C(C)CC` (stereo partly specified), for which the Potency in assay [1] is 12.6 µM (active).

As to `CN(C)C(=O)Nc1cccc(-c2ccc(N(C)C)cc2)c1`, the Potency entry in assay [1] and in assay [2] was “inactive” each time.

On to `CC(=O)O[C@H]1CC2C(COC(=O)CC(C)C)=CO[C@@H](OC(=O)CC(C)C)C2[C@]12CO2` (stereo partly specified), for which the Potency result in assay [1] and in assay [2] was “inactive” in each case.

On to `N#Cc1cc(C2=Nc3ccc(Br)cc3NC(=O)C2)ccn1`, for which the Potency entry in assay [1] and in assay [2] was “inactive” each time.

As to `Cc1c(OCc2cccc(-c3ccc(C(=O)O)cc3)c2)cc2c(c1C)C(=O)C(C1CCCC1)C2` (stereo unspecified), the Potency result in assay [1] and in assay [2] was “inactive” throughout.

For `COc1cc(/C=C2\CCCN([C@@H](C)c3ccc(F)cc3)C2=O)ccc1-n1cnc(C)c1`, the Potency result in assay [1] and in assay [2] was “inactive” in each case.

Take `O=C(Nc1ccccc1Cl)c1cnc2ccc(C3CCNCC3)cn12`: in assay [1], the Potency was 1.58 µM (active). Moreover, in assay [2], the Potency entry was “inactive”.

For `COc1cc(C#N)ccc1S(=O)(=O)Nc1ccc2c(c1)cc(C)c(=O)n2C`, the Potency entry in assay [1] and in assay [2] was “inactive” each time.

Regarding `CC(C)S(=O)(=O)NC[C@@H]1CC(c2ccc(N3CCCC3)c(F)c2)=NO1`, the Potency result in assay [1] and in assay [2] was “inactive” in each case.

Take `COc1cc(F)c(C(C)C)cc1-c1ccc(C(F)(F)F)cc1CN1C(=O)OC(c2cc(C(F)(F)F)cc(C(F)(F)F)c2)C1C` (stereo unspecified): the Potency result in assay [1] and in assay [2] was “inactive” throughout.

(Values after PubChem BioAssay (NCATS).)
